50 compounds from PubChem BioAssay AID504810 (National Center for Advancing Translational Sciences (NCATS), 2011) can be followed below.

SMILES strings stand for the structures. The campaign covered roughly 330,000 compounds. About 670 (0.2%) were called active. Only a selection was taken, and actives are over-represented in it overall. A number with no mark means an inactive call.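 Rule for the calls: active = activity change below a set negative limit, meaning inhibition stronger than a set level (cut at about -70% in these data); inconclusive = activity change between two set negative limits; inactive = the rest.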
% is set by controls: 0 for no effect and ±100 for the full control effect.

For the assay, the target named is Thyrotropin receptor (Homo sapiens) (UniProt P16473). As to the kind of experiment: Antagonists of the Thyroid Stimulating Hormone Receptor: HTS campaign. To be noted: TSHR-expressing cells, TSH-stimulated cAMP HTRF, 2 h; at 11.5 µM; hits give low values. An outline of the steps: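 TSHR-expressing cells, 200/well, pre-treated with compound, then stimulated with EC80 TSH (4nM final) for 2 hours at 37 deg C. cAMP measured by competitive HTRF: anti-cAMP cryptate antibody in lysis buffer plus cAMP-d2, read after 30 minutes at room temperature.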
Thyrotropin receptor (Homo sapiens), sequence (P16473 whole entry, looked up): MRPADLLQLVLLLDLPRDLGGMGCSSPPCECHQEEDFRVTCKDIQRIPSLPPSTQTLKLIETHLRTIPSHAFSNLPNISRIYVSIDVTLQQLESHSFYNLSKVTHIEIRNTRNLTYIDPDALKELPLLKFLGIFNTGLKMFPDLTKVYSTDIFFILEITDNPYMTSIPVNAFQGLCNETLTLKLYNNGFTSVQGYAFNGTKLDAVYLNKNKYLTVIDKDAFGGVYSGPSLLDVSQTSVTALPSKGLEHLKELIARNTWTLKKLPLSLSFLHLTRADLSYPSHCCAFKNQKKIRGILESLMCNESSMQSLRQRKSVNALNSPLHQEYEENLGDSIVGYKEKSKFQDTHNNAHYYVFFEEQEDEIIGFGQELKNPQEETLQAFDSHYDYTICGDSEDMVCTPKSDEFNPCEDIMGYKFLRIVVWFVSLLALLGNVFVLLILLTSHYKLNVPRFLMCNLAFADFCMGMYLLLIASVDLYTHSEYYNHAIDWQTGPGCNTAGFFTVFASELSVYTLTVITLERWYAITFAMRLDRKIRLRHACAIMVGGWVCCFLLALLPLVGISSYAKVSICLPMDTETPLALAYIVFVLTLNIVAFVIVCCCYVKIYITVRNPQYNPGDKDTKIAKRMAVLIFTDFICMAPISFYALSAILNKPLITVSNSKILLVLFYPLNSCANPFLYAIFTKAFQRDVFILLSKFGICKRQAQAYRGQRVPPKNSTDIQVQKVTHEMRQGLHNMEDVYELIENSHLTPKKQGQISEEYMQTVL
For the compound `Cc1sc2ncn(CC(=O)NCCCC(=O)N(C)Cc3ccccc3)c(=O)c2c1C`, the activity change, negative = inhibition was 3.25%.

As for `NC1CCN(O)C1=O` (stereo not given), the activity change, negative = inhibition was 5.61%.

On to `CCOC(=O)C1(Cc2ccccc2C)CCCN(C(=O)c2ccc(COC)o2)C1` (stereo not given), for which the activity change, negative = inhibition was 26.3%.

As to `O=C(NCc1ccccc1Cl)C1CCCO1` (stereo not given), the activity change, negative = inhibition was -3.41%.

As to `COc1cccc(CNC(=O)c2nnn(CC(=O)Nc3cc(Cl)ccc3C)c2N)c1`, the activity change, negative = inhibition was -74.4% (active).

As to `CSc1ccccc1N1CCN(CCCCCC(=O)NC2CCCc3ccccc32)CC1` (stereo not given), the activity change, negative = inhibition is -13.5%.

For `Cn1nccc1C(=O)NC1CCCc2c1cnn2-c1ccc(F)cc1F` (stereo not given), the activity change, negative = inhibition was -37.7%.

For `CC(C)Cn1c(=O)c2ccccc2n2c(CCC(=O)NCc3ccccn3)nnc12`, the activity change, negative = inhibition is 3.77%.

For the compound `Cc1ccnc(NS(=O)(=O)c2ccc(NC(=O)c3oc4ccccc4c3C)cc2)n1`, the activity change, negative = inhibition was -4.53%.

`COc1ccc(S(=O)(=O)NC2(C(F)(F)F)N=C3SCCN3C2=O)cc1` (stereo not given): the activity change, negative = inhibition is 17.4%.

Regarding `CCN(CC(=O)Nc1ccc(NC(C)=O)cc1)C(=O)C1CC(=O)N(Cc2ccc(C)cc2)C1` (stereo not given), the activity change, negative = inhibition is 0.752%.

In the case of `C[C@H](NC(=O)c1nc[nH]c1C(=O)NCC(=O)OC(C)(C)C)C(=O)OCc1ccccc1`, the activity change, negative = inhibition is -7.53%.

In the case of `COCCn1c(Cc2cccn2C)nnc1SCC(=O)Nc1nccs1`, the activity change, negative = inhibition is 4.54%.

In the case of `COC(=O)c1ccc(S(=O)(=O)N2CCC(c3nc4ccccc4o3)CC2)cc1`, the activity change, negative = inhibition is -1%.

For the compound `Cc1nnc(NC(=O)CSc2nccn2-c2cccc(C)c2C)s1`, the activity change, negative = inhibition was -14.2%.

Regarding `CC(C)C[C@H](NC(=O)[C@H](O)[C@H](N)Cc1ccccc1)C(=O)O`, the activity change, negative = inhibition is -6.27%.

With `COc1ccccc1C(=O)NCCC(=O)N(C)Cc1cccnc1`, the activity change, negative = inhibition was 9.57%.

Regarding `NS(=O)(=O)c1cc(C(=O)NCCOc2ccccc2)c(Cl)cc1Cl`, the activity change, negative = inhibition was 8.26%.

Take `O=C(CCNC(=O)Cn1ccc2ccccc2c1=O)NCCC1=CCCCC1`: the activity change, negative = inhibition is 9.22%.

`CCCC1(C(=O)OC)NC(c2ccco2)C2C(=O)N(C)C(=O)C21` (stereo not given): the activity change, negative = inhibition was -3.19%.

With `O=P(O)(CN1CCCCCC1)C1Cc2ccccc2C1`, the activity change, negative = inhibition is 34.6%.

For the compound `COc1ccc(N2C(=O)NC(NS(=O)(=O)c3ccc(Cl)cc3)(C(F)(F)F)C2=O)cc1` (stereo not given), the activity change, negative = inhibition was -105% (active).

Regarding `CCOc1ccc(C(=O)NC2CCN(CC(=O)NCc3cccs3)CC2)cc1`, the activity change, negative = inhibition was 1.48%.

For `Cc1c(C)n2c(SCC(=O)NC3CCCC3)nnc2[nH]c1=O`, the activity change, negative = inhibition was -8.74%.

As to `O=c1cc(-c2ccccc2)[nH]c2nc(Cl)ccc12`, the activity change, negative = inhibition was -13.7%.

For `CCOC(=O)NN1C(=O)c2ccccc2NC1c1ccccc1O` (stereo not given), the activity change, negative = inhibition was 8.06%.

Regarding `CCOCCCNC(=O)C(NC(=O)c1ccc(=O)[nH]c1)c1ccc(Cl)cc1` (stereo not given), the activity change, negative = inhibition was -71.3% (active).

As for `OCC(O)CN(c1ccccc1)c1ccccc1` (stereo not given), the activity change, negative = inhibition was 3.75%.

Take `Cc1ccc(C)c(N(CC(=O)NCc2ccco2)C(=O)CCC(=O)Nc2ccccn2)c1`: the activity change, negative = inhibition was 0.465%.

For the compound `CN(c1ccccc1)S(=O)(=O)c1cc(C(=O)Nc2nc3ccccc3[nH]2)ccc1Cl`, the activity change, negative = inhibition is -76.7% (active).

Regarding `CCN(CC(=O)Nc1ccccc1C(F)(F)F)C(=O)CSCc1c(C)noc1C`, the activity change, negative = inhibition was 4.59%.

As for `N#Cc1nc(Cc2cccc3ccccc23)oc1NCc1ccc2c(c1)OCO2`, the activity change, negative = inhibition was -94.7% (active).

As to `CN(CC(=O)Nc1cccc(F)c1)C(=O)C1CC(=O)N(CCc2ccccc2)C1` (stereo not given), the activity change, negative = inhibition is 8.3%.

As for `CCOC(=O)c1ccccc1NS(=O)(=O)c1c(C)nc2sccn2c1=O`, the activity change, negative = inhibition was 3.11%.

Regarding `O=C(Nc1ccccc1Cl)/C(Cl)=C(\Cl)S(=O)c1ccccc1` (stereo not given), the activity change, negative = inhibition was -71.3% (active).

Turning to `NC(=O)c1ccc(Nc2ccc3nonc3c2[N+](=O)[O-])cc1`, the activity change, negative = inhibition was 27.6%.

Consider `CC(Sc1nncs1)C(=O)NCc1ccc2c(c1)OCO2` (stereo not given), for which the activity change, negative = inhibition is 18.9%.

On to `Cc1ccc(C(=O)Nc2ncccc2C)cc1S(=O)(=O)N1CCOCC1`, for which the activity change, negative = inhibition is -1.78%.

As for `COC(=O)c1cc(=O)n(-c2c(Cl)cc(C(F)(F)F)cc2Cl)[nH]1`, the activity change, negative = inhibition is -90% (active).

For the compound `COc1cc(NC(=O)c2ccccc2NS(=O)(=O)c2ccc(Cl)s2)cc(OC)c1`, the activity change, negative = inhibition is -75.8% (active).

As for `Cc1occc1-c1nnc(SCC(=O)NC2CCCCC2)o1`, the activity change, negative = inhibition was -3.93%.

Turning to `CC1(C)CC(CCC(=O)Nc2ccccc2Cl)C(=O)O1` (stereo not given), the activity change, negative = inhibition was 13.5%.

On to `CC(CCc1ccccc1)NCC(O)c1cccc([N+](=O)[O-])c1` (stereo not given), for which the activity change, negative = inhibition was 9.45%.

For the compound `COc1ccc(CCNC2=CC(=O)CC(C)(C)C2)cc1`, the activity change, negative = inhibition was -4.33%.

On to `Cc1ccnc(NS(=O)(=O)c2ccc(NC(=O)c3oc4ccc(F)cc4c3C)cc2)n1`, for which the activity change, negative = inhibition was 4.87%.

Take `COCCCn1c(Cc2csc(Nc3cccc(Cl)c3)n2)nnc1SCC(=O)OC1CCCCC1`: the activity change, negative = inhibition was -4.53%.

Take `NC(=O)C1(N2CCCCC2)CCN(C(=S)Nc2ccc(Cl)cc2)CC1`: the activity change, negative = inhibition is 25.4%.

`O=c1ccc(-c2ccc(S(=O)(=O)Nc3ccccc3)o2)n[nH]1`: the activity change, negative = inhibition is 14.7%.

For `CCC1SC2=NCCN2C1(O)c1ccc(Cl)cc1` (stereo not given), the activity change, negative = inhibition was 6.43%.

As for `CCOCCCNC(=O)C(NC(=O)c1ccc(=O)[nH]c1)c1ccc(C)cc1` (stereo not given), the activity change, negative = inhibition was -1.24%.
